Several values for one entry are separate records, joined by “and”; a condition that tells them apart may be missing. Equal values may be shown once. Inconclusive results are not listed. Entries that show only a call come without a potency. Values without a mark were called inactive. Activity calls are given as the source filed them. Calls follow the shape of the dose curve; as a rule, active = well fitted cell-killing curve with a large enough effect in the repeat runs; inconclusive = weak or mixed curves, or effect the other way; inactive = flat fitted curve, though single readings scatter.
experiment: cAMP Responsive Elements (CRE) small molecule antagonists, cell-based qHTS assay: qHTS cell viability counter screen (AID 2060913); settings: CRE-bla HEK293T viability, CellTiter-Glo luminescence, 5 h; series mostly up to 92.4 µM; also: nearly all actives have a fitted effect of over 40% in size
In short: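 HEK293T CRE-bla, 2,000 cells/well, 18 h preincubation; cpd in DMSO + NKH477 0.25 uM final, 3 h 37 C/5% CO2; LiveBLAzer 2 h RT, then CellTiter-Glo 30 min RT, luminescence.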
Potency is read from the fitted curve at half-maximal effect.

Row | SMILES | Potency | viability change, negative = cytotoxic
1 | Oc1ccc(C(O)CNCCCCCCNCC(O)c2ccc(O)c(O)c2)cc1O (stereo not given) | inactive | 
2 | Oc1c(Cl)cc(Cl)c2cccnc12 | inactive | 
3 | O=C(O)[C@H](O)c1ccccc1 | inactive | 
4 | SC1CCCCC1 | inactive | 
5 | CCN(CC)CCOc1ccc(Cc2ccccc2)cc1 | inactive | 
6 | O=C1OC(=O)c2ccccc21 | inactive | 
7 | FC(F)(F)c1ccc(Cl)cc1Cl | inactive | 
8 | CC(C)c1nc(CN(C)C(=O)N[C@H](C(=O)N[C@@H](Cc2ccccc2)C[C@H](O)[C@H](Cc2ccccc2)NC(=O)OCc2cncs2)C(C)C)cs1 | inactive | 
9 | COc1cc(NS(=O)(=O)c2ccc(N)cc2)ncn1 | inactive | 
10 | Cc1ccc(C(=O)C(C)CN2CCCCC2)cc1 (stereo not given) | inactive | 
11 | COc1ccc(OC)c(Cl)c1 | inactive | 
12 | ICCc1ccccc1 | inactive | 
13 | CN(C)c1ccc(C(=C2C=CC(=[N+](C)C)C=C2)c2ccccc2)cc1 | 15.4 µM (active) and 11.9 µM (active) and 10.6 µM (active) | 
14 | CC(C)(C)C1CCCCC1=O (stereo not given) | inactive | 
15 | CCNC(=O)C(C)OC(=O)Nc1ccccc1 (stereo not given) | inactive | 
16 | CC(N)=O | inactive | 
17 | NC1[C@H]2CN(c3nc4c(cc3F)c(=O)c(C(=O)O)cn4-c3ccc(F)cc3F)C[C@@H]12 (stereo not given in full) | inactive | 
18 | Cc1ccc(C(N)=O)cc1N | inactive | 
19 | C=C(C)C(=O)OCCC(C)OC(=O)C(=C)C (stereo not given) | inactive | 
20 | Oc1ccc2ccccc2c1N=Nc1ccccc1 | inactive | 

Row | SMILES | Potency | viability change, negative = cytotoxic
21 | COc1cc2nc(N3CCN(C(=O)C4CCCO4)CC3)nc(N)c2cc1OC (stereo not given) | inactive | 
22 | CC1CC(C)C(=O)C1=O (stereo not given) | inactive | 
23 | O=C(O)CN(CCN(CC(=O)O)CC(=O)O)CC(=O)O |  | 3.3% [at 3.27 µM]
24 | Cc1nc2n(c(=O)c1CCN1CCC(C(=O)c3ccc(F)cc3)CC1)CCS2 | inactive | 
25 | CCC(C)(C)c1ccc(CC(C)CN2C[C@@H](C)O[C@@H](C)C2)cc1 (stereo not given in full) | inactive | 
26 | CCC(Cl)C(Cl)C(Cl)CC(Cl)C(Cl)C(C)Cl (stereo not given) | inactive | 
27 | CCOc1cc([N+](=O)[O-])c(OCC)cc1N1CCOCC1 | inactive | 
28 | CC(=O)OCC(=O)[C@@]1(O)CC[C@H]2[C@@H]3CCC4=CC(=O)C=C[C@]4(C)[C@H]3[C@@H](O)C[C@@]21C | inactive | 
29 | Clc1cc(Cl)c2c(c1)N=C1CCCCCN1C2 | inactive | 
30 | Cc1ccc(N=Nc2c(O)c(C(=O)O)cc3ccccc23)c(S(=O)(=O)O)c1 | inactive | 
31 | CCN1CCN(C(=O)N[C@@H](C(=O)N[C@@H]2C(=O)N3C(C(=O)O)=C(CSc4nnnn4C)CS[C@H]23)c2ccc(O)cc2)C(=O)C1=O | inactive | 
32 | CN(C)CCN(C)CCN(C)C | inactive | 
33 | Cc1ccc(C(C)OC(=O)C2(C)CCC(C(=O)O)C2(C)C)cc1 (stereo not given) | inactive | 
34 | CC(C)(C)NC[C@H](O)COc1cccc2c1CCCC2=O | inactive | 
35 | Cc1cccc(C)c1OCC(C)N (stereo not given) | inactive | 
36 | Cc1occc1SSc1ccoc1C | inactive | 
37 | Nc1cccc2c(N)cccc12 | inactive | 
38 | CC[C@H]1OC(=O)[C@H](C)[C@@H](O[C@H]2C[C@@](C)(OC)[C@@H](O)[C@H](C)O2)[C@H](C)[C@@H](O[C@@H]2O[C@H](C)C[C@H](N(C)C)[C@H]2O)[C@](C)(O)C[C@@H](C)/C(=N\OCOCCOC)[C@H](C)[C@@H](O)[C@]1(C)O | inactive | 
39 | CC(C)C[C@H](NC(=O)[C@H](CCc1ccccc1)NC(=O)CN1CCOCC1)C(=O)N[C@@H](Cc1ccccc1)C(=O)N[C@@H](CC(C)C)C(=O)[C@@]1(C)CO1 | inactive | 
40 | CCC(=O)Oc1ccc2c(c1)CC[C@@H]1[C@@H]2CC[C@@]2(C)[C@H]1C[C@@H](OC(=O)CC)[C@@H]2OC(=O)CC | inactive | 
